Assay outcomes (PubChem)
Compounds with a hit are over-represented: about 7.6% of the library has one in this group of screens.
VP16 counter: inhibits Gal4-VP16 luciferase reporter, ROR gamma counter-screen; Potency, µM (series often up to 53.6 µM), for inactives: at the top dose activity, negative = inhibition, hits mostly inhibitors; Drosophila S2 Gal4-VP16 UAS-luciferase, luminescence, 20 h; hit rate 3.5% among 310,000;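 further: Gal4-VP16 expression switched on by copper sulfate through the metallothionein promoter; potency means the concentration at half of the fitted maximal effect; on the % scale 0 is the no-effect control and ±100 the full control effect; nearly all actives have a fitted effect of over 50% in size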
RORgamma inh: blocks mouse ROR gamma transcriptional activity; P51450; Drosophila S2 Gal4-RORgamma UAS-luciferase reporter, 20 h; Potency, µM (doses to about 53.6 µM), inactives show top-dose activity change, negative = inhibition, actives largely listed as inhibitors; hit rate 5.4% among 310,000; AID 2551; further: potency means the concentration at half of the fitted maximal effect; on the % scale 0 is the no-effect control and ±100 the full control effect; nearly all actives have a fitted effect of over 60% in size
Target sequence (P51450 whole entry, looked up, the tested form may be a part): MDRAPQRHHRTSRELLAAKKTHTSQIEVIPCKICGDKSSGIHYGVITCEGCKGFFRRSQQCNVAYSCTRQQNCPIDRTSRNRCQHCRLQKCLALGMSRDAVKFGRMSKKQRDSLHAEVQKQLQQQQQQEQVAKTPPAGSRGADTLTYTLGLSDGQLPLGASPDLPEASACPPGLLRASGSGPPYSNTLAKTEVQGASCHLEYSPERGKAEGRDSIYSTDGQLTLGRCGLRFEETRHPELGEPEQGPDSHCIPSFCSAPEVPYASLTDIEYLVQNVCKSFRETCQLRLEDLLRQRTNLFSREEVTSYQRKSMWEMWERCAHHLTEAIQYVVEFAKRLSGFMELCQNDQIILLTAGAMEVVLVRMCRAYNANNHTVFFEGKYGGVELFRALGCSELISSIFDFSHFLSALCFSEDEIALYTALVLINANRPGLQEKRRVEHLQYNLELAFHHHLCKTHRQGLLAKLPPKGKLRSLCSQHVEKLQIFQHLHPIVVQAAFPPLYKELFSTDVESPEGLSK
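Drosophila Schneider cells stably carrying a metallothionein-driven Gal4 DBD–ROR gamma fusion and a UAS-Photinus luciferase reporter were exposed to compound for 1 hr, then induced with copper sulfate (700 uM final) for 20 hr at ambient temperature before luminescence reading.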
BRCA1 expr act: BRCA1 expression activation; MCF7-BRCA1-FFLuc reporter, luminescence, 48 h; response scale: scaled: vehicle 0%, 10 µM genistein 100%; Potency, µM (series often up to 46.1 µM), for the others: at the top dose activation, usual class: activators; hit rate 1.1% among 380,000; AID 624202; further: potency means the concentration at half of the fitted maximal effect; nearly all actives have a fitted effect of over 80% in size
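First, MCF7-BRCA1-FFLuc cells (2000/well) attach for 2 h; next, compounds are pin-added and incubated 48 h at 37 °C; finally, luciferase reagent is added and luminescence read after 15 min.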
Giardia kill: kills Giardia lamblia; hit rate 0.15% among 340,000; Giardia lamblia trophozoite viability; activity change, % at 7.66 µM, hits read low; in the data active means activity change below about -80%; inconclusive means between about -30% and that limit;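 further: parasites exposed to compound for two days anaerobically before the ATP read; on the % scale 0 is the no-effect control and ±100 the full control effect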
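Luminescence from cellular ATP indicates surviving trophozoites (100 cells/well) following 48 hrs anaerobic compound treatment at 37 deg C; signal develops 15-30 min at room temperature.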
p53 reactivator: restores transcriptional activity of mutant p53; hit rate 0.063% among 320,000; H1299 p53-A138V BP100-luciferase reporter, luminescence, 24 h; Potency, µM (series often up to 92.2 µM), for the others: top-dose activity change, positive = activation, hits mostly activators; further: potency means the concentration at half of the fitted maximal effect; % of control where 0% means no effect; nearly all actives have a fitted effect of over 45% in size
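p53-null H1299 cells stably carrying temperature-sensitive p53-A138V and a BP100-luciferase reporter were pinned with compounds (4-point, 1:5 series) and held 24 hrs at 37 deg C. Luminescence was read 10 min after detection reagent.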
ELG1 DNA repair: ELG1-dependent DNA repair inhibition; HEK293T ELG1-luciferase reporter, luminescence, 16 h; DNA damage induced by 5-fluorouridine; Potency, µM (top dose mostly 46.1 µM), without a hit: top-dose activity change, negative = inhibition, hits mostly inhibitors; hit rate 2.3% among 330,000; further: potency means the concentration at half of the fitted maximal effect; on the % scale 0 is the no-effect control and ±100 the full control effect; nearly all actives have a fitted effect of over 55% in size
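Cells (2,000 per well) received 5-fluorouridine plus test compound or DMSO and were incubated 16 hr at 37 °C, 5% CO2. Luciferase activity was read by luminescence 30 min after ONE-Glo addition; signal suppression marked inhibition of damage-induced ELG1 function.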
* = called active by the depositor; ? = inconclusive; nt = not tested or not shown; [ ] = another dose, or the depositor's remark. Unless noted, the call rests on the fitted dose curve; in most records, active means well fitted curve in the direction sought with a large enough effect; inconclusive means small, poorly fitted or top-dose-only effect, or another doubt; inactive means no such curve, though single readings can be large; an effect the other way counts as inactive or inconclusive.

SMILES | VP16 counter | RORgamma inh | BRCA1 expr act | Giardia kill | p53 reactivator | ELG1 DNA repair
COc1cccc(C(O)c2ncc(-c3ccc(C(F)(F)F)cc3)[nH]2)c1 (centres undefined) | nt | nt | -10% | nt | nt | nt
Cc1cnc(NC(=O)c2cccs2)s1 | ? | ? | ? | 6 | 16% | ?
CC(C)c1ccc(N2C(=O)CC(Sc3ncn[nH]3)C2=O)cc1 (centres undefined) | ? | ? | -16% | -3 | 5% | -6%
O=C(CSc1ccc(-c2ccncc2)nn1)c1ccc(Cl)cc1 | -12%[10 µM] | 16% | -6% | -8 | 1% | 1%
CCOC(=O)c1c(C)[nH]c(C(=O)OCC(=O)Nc2sc(C(=O)N(C)C)c(C)c2C(=O)OCC)c1C | nt | nt | -81% | 13 | 0% | 12µM*
COC(=O)C1=C(N)c2ccccc2C1(C#N)c1ccccc1 (centres undefined) | 16µM* | 11% | -29% | 1 | -4% | -15%
CC(C)(C)OC(=O)N/N=C\c1ccc([N+](=O)[O-])s1 | ? | -19% | 0% | 1 | ? | ?
COC(=O)[C@@H]1CC[C@H](C)[C@@H](c2ccc(C)cc2)N1C(=O)c1ccc(/C=N\O[C@@H](C)CN2CCCCc3nc(C)c(C)cc32)cc1 | -2%[10 µM] | -14%[10 µM] | nt | nt | nt | nt
O=C(CCSCc1cccc(F)c1)NCCc1ccccc1 | -7% | 19% | 42% | -5 | 1% | 7%
CCC(=O)NC(=S)Nc1ccc(NC(=O)c2ccc([N+](=O)[O-])cc2Cl)cc1 | -14% | -29% | -1% | -15 | -7% | 5.8µM*
COc1ccc(F)cc1CN1CCN(c2cc(C)nc3c4c(C)cc(C)nc4nn23)CC1 | ? | 20µM* | nt | nt | 11% | ?
CCNC(=S)N1CCN(C(c2ccccc2)c2ccccc2)CC1 | -4% | 45% | -14% | 13 | -6% | ?
CN(CC(=O)Nc1sc2c(c1C#N)CCCCC2)Cc1nc2ccccc2c(=O)[nH]1 | -4% | 13µM* | -14% | -2 | -1% | 23µM*
Cc1sc2nc(C(C)C)nc(SCC(=O)NCc3ccco3)c2c1C | ? | 5µM* | -19% | -9 | 3% | ?
Cc1ccc(C(=O)Nc2nc(-c3ccccn3)cs2)o1 | ? | 13µM* | -48% | 10 | 8% | ?
COc1ccc(OC)c(NC(=O)c2cc3n(n2)C(C(F)(F)F)CC(c2ccc4c(c2)OCO4)N3)c1 (centres undefined) | -13% | 5% | -75% | 2 | 13% | 5%
CC(C)(C)OC(=O)[C@H](Cc1ccccc1)NC(=O)c1nc[nH]c1C(=O)NCC(=O)OCc1ccccc1 | ? | ? | 10% | 11 | nt | 29%
O=C(NC(=S)Nc1ccccc1N1CCN(C(=O)c2ccccc2)CC1)c1cccs1 | -7% | -21% | -11% | 3 | -1% | ?
COc1ccccc1NC(=O)c1nnn(CC(=O)Nc2ccccc2)c1N | -1% | ? | 7% | 1 | 0% | 22%
Cn1cc(C(=O)c2ccc(Cl)cc2Cl)cc1C(=O)N/N=C(\N)COc1ccc(Cl)cc1 | 3.5µM* | 1.4µM* | -46% | -15 | 2% | 18µM*
O=C1C=CC(=O)N1c1ccc(OC(F)F)cc1 | 4.5µM* | 6.3µM* | -91% | -2 | -16% | 21µM*
O=C(Nc1ccc(Cc2ccc(NC(=O)N3CCOCC3)cc2)cc1)N1CCOCC1 | nt | 10%[0.365 µM] | 4% | -11 | 13% | ?
COc1cccc(CNc2nc3ccccc3n2CCN2CCCCC2)c1OC | -15% | 19% | -20% | 25 | 12% | ?
O=C(O)c1ccc(NC2=C/C(=N/S(=O)(=O)c3cccs3)c3ccccc3C2=O)cc1 | nt | nt | -79% | nt | nt | nt
O=C(CCCn1c(=O)[nH]c2ccsc2c1=O)NC1CCCCC1 | 3% | 1% | -11% | -14 | 3% | 11%
SMILES | VP16 counter | RORgamma inh | BRCA1 expr act | Giardia kill | p53 reactivator | ELG1 DNA repair
Nc1ccc(C(=O)N/N=C/c2cn(Cc3ccccc3)c3ccccc23)cc1 | ? | 11µM* | -51% | -2 | -6% | -20%
O=C(O)COc1ccccc1/C=N/NC(=O)c1ccncc1 | 2% | -6% | nt | nt | nt | nt
CCn1c(SC(=O)NC2CCCCC2)nnc1-c1cccs1 | ? | 7.9µM* | 72% | -1 | 11% | ?
CCCCNc1nc(C)nc2c1nc(-c1ccccc1)n2CCN(C)C | -9% | -37% | nt | nt | nt | nt
Cc1ccc(C)c(-n2[nH]c3c4c(ccc3c2=O)C(=O)c2ccccc2C4=O)c1 | -23% | 6.3µM* | 2% | ? | 3% | -5%
OCCC1CN(Cc2ccc(-n3cccn3)cc2)CCN1Cc1ccccc1 (centres undefined) | -4% | -3% | -6% | -8 | 0% | -7%
CCOc1cc(N2CCOCC2)c(OCC)cc1NC(=O)COc1cccc(CC)c1 | nt | nt | -32% | -8 | -10% | 23µM*
Cc1cccc(NC(=S)NC2CC3CCCC(C2)N3Cc2cccs2)c1C (centres undefined) | ? | 2.5µM* | -12% | 1 | 6% | -7%
O=c1c(CCc2ccccc2)nc2cncnc2n1Cc1ccccc1Cl | 7% | -14% | nt | nt | nt | nt
Cc1cccc(CN2CCC(CNC(=O)c3c(C)oc4ncnc(N5CCCCC5)c34)CC2)c1 | nt | nt | 3% | nt | nt | nt
CCOC(=O)c1c(-c2ccc(OCC)cc2)csc1NC(=O)CCN1C(=O)c2ccccc2C1=O | -6% | 5%[10 µM] | nt | nt | -1% | 12µM*
CCN(C(=O)COc1ccc(N(C)S(=O)(=O)c2ccc(NC(C)=O)cc2)cc1)C1CCCCC1 | nt | nt | -36% | 14 | -9% | 21µM*
C/C(=N\NC(=S)NCC(C)(C)C)c1cc(F)cc(F)c1O | 4µM* | 2.8µM* | -59% | -8 | 15% | ?
COc1ccc(-c2csc(NC(=O)CSCc3c(C)noc3C)n2)cc1OC | -2% | -8% | -33% | 20 | -14% | 12µM*
O=C(CCc1nnc(-c2ccsc2)o1)N1CCc2c(Cl)cccc2C1 | ? | ? | 11µM* | 0 | 4% | ?
Nc1ccccc1N=c1ssnc1Cl | -20% | -40% | -41% | 3 | 20% | -1%
O=C(Cc1cccc(NC(=O)C2CCCN(C(=O)C3CC3)C2)c1)Nc1cccc(C(=O)N2CCOCC2)c1 (centres undefined) | nt | nt | 6% | -15 | nt | nt
C/C(=N\NC(=O)c1ccc(F)cc1)c1cccc(NC(=O)c2cccc(F)c2)c1 | 20% | 5% | 52% | -10 | 13% | -10%
CCOC(=O)c1ccc(NC(=O)c2nc[nH]c2C(=O)N2CCc3ccccc3C2)cc1 | ? | 3.5µM* | 0% | 12 | 1% | ?
COC(=O)C1C(=O)C2=C(CC1C)NC(=O)CC2c1ccc(F)cc1 (centres undefined) | -1% | ? | -27% | -11 | 6% | -3%
C[C@H](NC(=O)c1nc[nH]c1C(=O)N[C@@H](Cc1ccccc1)C(=O)OCc1ccccc1)c1ccccc1 | 7.9µM* | 4.5µM* | 3% | 40 | -4% | -3%
